Screening results as filed in PubChem BioAssay.
CHT block – inhibitors of human choline transporter CHT; High affinity choline transporter 1 (Homo sapiens), Q9GZV3; CHT-expressing cells, membrane potential dye, choline response; hits give low values; B-score at 10 µM; 0.86% of 310,000 active; AID 488975, 2010;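 active = B-score over 3 SD under the library average, and starting fluorescence ratio not unusually high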;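 also: choline stimulus applied at its EC90 after an EC20 pre-addition; B-score computed on integrated fluorescence ratio after choline addition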
H9c2 TAG inh – inhibitors of triacylglycerol accumulation, primary screen, cell-based, uHTS, fluorescence, H9c2. H9c2 cells, Nile Red lipid (TAG) fluorescence; cells loaded with 200 µM oleic acid. inhibition, % at 12.5 µM. 0.66% of 230,000 active;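 active = pattern-corrected inhibition of lipid staining of at least 50% with the nuclear-stain viability signal not falling by more than 50%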;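 also: 0% = DMSO wells and 100% = triacsin C control wells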
Kir21 block – inhibitors of mouse Kir2.1 inward-rectifier potassium channel. Inward rectifier potassium channel 2 (Mus musculus), P35561. HEK293-Kir2.1, FluxOR thallium flux fluorescence; hits give low values. 0.85% of 310,000 active. B-score at 10 µM. AID 1672, 2009;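 active = fluorescence ratio B-score at or below minus 3 SD of library scores, with starting-brightness B-score within 2 SD, cut at about -4.2 in these data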;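 also: channel flux triggered by added potassium and thallium sulfate stimulus; B-score of peak minus minimum fluorescence over baseline after thallium stimulus; more negative B-score means stronger Kir2.1 block with less thallium influx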
Target sequence (P35561 whole entry, looked up): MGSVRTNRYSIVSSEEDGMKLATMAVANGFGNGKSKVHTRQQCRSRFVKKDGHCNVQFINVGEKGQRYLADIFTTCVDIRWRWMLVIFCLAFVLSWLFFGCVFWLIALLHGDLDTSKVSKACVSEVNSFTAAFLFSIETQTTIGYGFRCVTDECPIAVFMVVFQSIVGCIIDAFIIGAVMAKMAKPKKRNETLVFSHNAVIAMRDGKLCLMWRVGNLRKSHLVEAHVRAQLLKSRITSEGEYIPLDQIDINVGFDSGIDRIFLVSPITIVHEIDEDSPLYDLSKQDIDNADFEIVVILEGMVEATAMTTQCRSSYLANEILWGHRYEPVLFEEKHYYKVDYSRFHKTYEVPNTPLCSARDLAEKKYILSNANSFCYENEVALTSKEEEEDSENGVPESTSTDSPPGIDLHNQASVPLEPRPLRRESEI
CHT allo act – CHT positive allosteric modulators, primary screen, cell-based, membrane potential dye, choline EC20. High affinity choline transporter 1 (Homo sapiens), Q9GZV3. CHT-expressing cells; hits give high values; LV-AA mutant CHT in HEK293 cells. B-score at 10 µM. 0.49% of 310,000 active. AID 488977, 2010;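 active = initial fluorescence not abnormally high and integrated response B-score, plate-corrected, over 3 SD above library mean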
CHT block conf – CHT inhibitors, confirmation, cell-based, membrane potential dye, duplicate; shares compounds with CHT block; CHT-expressing cells, choline membrane potential dye; LV-to-AA substituted CHT, HEK293 cells; CHT activity remaining % of control (hits give low values), % at 10 µM; 70% of 2,400 active;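 active = choline transporter activity left, mean of duplicates at 10 µM, below buffer-only control mean minus 3 SD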;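 also: depolarization triggered by choline at its EC90 following an EC20 pre-addition; 0% = hemicholinium-3 full block and 100% = buffer-only control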
HEK293 CHT ctr – membrane potential effects in parental HEK293, counter-screen for CHT inhibitor project, cell-based, membrane potential dye. shares compounds with CHT block. choline response; active = decrease or increase beyond buffer ±3SD. membrane potential ratio readout (active if shifted either direction beyond buffer ±3SD; no single direction) at 10 µM. 4% of 2,400 active;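 also: parental cells lack the transporter so any hit is non-specific; ratio is peak minus trough fluorescence over baseline after EC90 choline challenge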
* marks the source's active call; other numbers are inactive results; i = inactive; · = not tested or not shown. Compounds with a hit are over-represented: about 2% of the library has one in this group of screens.

SMILES	CHT block	H9c2 TAG inh	Kir21 block	CHT allo act	CHT block conf	HEK293 CHT ctr
Cc1nc(Cc2ccccc2)sc1CC#N	·	-6	·	·	·	·
CCCCN(CCCC)c1cn[nH]c(=O)c1Cl	-6.6*	-5	1.6	i	66%*	i
CCn1c(SCC(=O)Nc2ccc(OC)cc2)nc2nc3c(cc2c1=O)COC(C)(C)C3	-5*	14	-0.77	i	i	i
CCOc1ccccc1NC(=O)c1ccccc1-c1nc(-c2ccccc2)no1	i	-5	-0.81	i	·	·
Cc1ccccc1-c1csc(C(O)(c2ccccc2)C(F)(F)F)n1 (stereo unspecified)	·	-14	·	·	·	·
CCOC(=O)c1cc(CC)sc1NC(=O)COc1ccc2c(C)cc(=O)oc2c1	-7.3*	·	1.1	i	i	i
N#CCSc1nc2sccc2c(=O)n1-c1ccccc1	-5.5*	·	0.59	i	i	i
NC1=NC2OC(CO)C(O)C2O1 (stereo unspecified)	·	-6	·	·	·	·
CC(C)N(C(=O)c1ccc(Cc2cn(C)c3ccccc23)nc1)C(C)C	·	-9	·	·	·	·
O=C(N/N=C/c1ccc(O)c([N+](=O)[O-])c1)c1ccncc1	i	-2	1.4	i	·	·
CCOc1ccccc1NC(=O)C(c1ccccc1)N1CCN(CC(=O)N2CCCC2)CC1 (stereo unspecified)	·	-39	·	·	·	·
O=C(CSc1nnc(-c2ccco2)n1Cc1ccco1)NCc1cccs1	-5.3*	-9	1	i	67%*	i
COc1cc(CN2CCN(Cc3ccc(C)cc3)C(CCO)C2)cc(OC)c1O (stereo unspecified)	i	2	0.02	i	·	·
COc1ccc(CNC(=O)C(c2ccco2)N(Cc2ccccc2)C(=O)Cc2cccs2)cc1 (stereo unspecified)	i	-5	0.99	i	·	·
O=c1oc2ccccc2c(O)c1Cc1cc(Cl)c2cccnc2c1O	-7.3*	15	1.2	i	69%*	i
CC1CCCCC1NC(=O)Cn1nc(-c2ccccc2)ccc1=O (stereo unspecified)	-5.4*	·	-0.04	i	64%*	i
COc1cccc(/C=N\NC(C)=O)c1OC/C=C/c1ccccc1	i	3	0.75	i	·	·
CC(=O)N(c1ccccc1)c1nc(/C=C/C(=O)Nc2c(C)cc(C)cc2C)cs1	-5.3*	·	0.03	i	i	i
Cc1ccnc(SCc2cc(=O)c(OC(=O)c3ccco3)co2)n1	-5.8*	·	-0.36	i	61%*	i
Cc1ccc(NC(=S)NNC(=O)c2ccccc2O)c(C)c1	-8.2*	-5	1.1	i	i	i
CCCCCCCC(=O)N1CCN(c2cc3c(cc2F)c(=O)c(C(=O)O)cn3CC)CC1	i	·	0.59	i	·	·
Oc1c(Br)cc(Br)c(/C=N/n2c(-c3ccccc3)n[nH]c2=S)c1Br	-6.8*	-3	1.8	i	48%*	i
COc1cccc2sc(N(CCN(C)C)C(=O)c3ccc4c(c3)CCCC4)nc12	-10*	5	-0.03	i	18%*	i
CCOc1cccc2sc(N(CCN(C)C)C(=O)c3ccc4c(c3)OCCO4)nc12	-8.4*	10	-2.3	i	19%*	i
COc1cccc(-c2ccc3nnc(SCC(=O)N4CCOCC4)n3n2)c1	i	14	-1.2	i	·	·
SMILES	CHT block	H9c2 TAG inh	Kir21 block	CHT allo act	CHT block conf	HEK293 CHT ctr
CC12CCC(=O)N1C(C(=O)NNC(=O)c1ccccc1F)CS2 (stereo unspecified)	·	0	·	·	·	·
O=C(c1cc(COc2ccc(F)cc2Cl)on1)N1CCC(c2ccncc2)CC1	-6.5*	-29	0.35	i	56%*	i
CCc1cccc(CC)c1NC(=O)c1ccccc1CCc1ccccc1	i	·	-0.55	i	·	·
CCCCCCCCCCCCN1[C@@H](CC(=O)O)c2cc(C(F)(F)F)ccc2S1(=O)=O	-7.3*	13	0.46	i	44%*	i
Cc1csc(C(C#N)C(=O)c2cc3ccccc3o2)n1 (stereo unspecified)	-5.3*	·	0.47	i	61%*	i
COCCNC(=O)c1cc(-c2ccccc2OC)on1	-7.4*	-2	1.1	i	i	i
CCC(C)c1ccc(NC(=S)NC(C)C2CCCO2)cc1 (stereo unspecified)	-8.3*	13	-1.1	i	47%*	i
C=CCc1ccc(OCC(O)CN2CCC(Cc3ccccc3)CC2)c(OC)c1 (stereo unspecified)	-7.2*	12	-2.9	i	31%*	i
O=C(CN1C(=O)NC(Cc2c[nH]c3ccccc23)C1=O)NCC(F)(F)F (stereo unspecified)	i	·	1.4	i	·	·
CC(=O)Oc1ccc(C(=O)Nc2ccc(S(=O)(=O)NCC3CCCO3)cc2)cc1 (stereo unspecified)	-5.1*	·	-2.8	i	70%*	i
O=C(N/N=C/c1ccc(O)c([N+](=O)[O-])c1)C1CC1(c1ccccc1)c1ccccc1 (stereo unspecified)	-9.3*	·	2.7	i	i	i
COc1cc(CN2CCCC(C(=O)c3ccc(C(C)(C)C)cc3)C2)cc(OC)c1O (stereo unspecified)	i	·	-0.14	i	·	·
O=C(CCCOC(=O)c1ccc(O)cc1O)c1ccccc1	·	-12	·	·	·	·
CCc1ccc(NCc2nc(-c3ccccc3)no2)cc1	-5.7*	·	1.5	i	58%*	i
O=C(NNC(=S)Nc1ccc(Cl)cc1)c1ccccc1OC(F)F	-5.4*	·	0.03	i	44%*	i
COCCN1Cc2cccc(C(=O)Nc3ccc(-c4nc5ccccc5[nH]4)cc3)c2C1=O	-8.3*	·	0.04	i	i	i
COc1ccc(N2CCN(CC(=O)Nc3c(C)cc(C)cc3C)CC2)cc1	-6.1*	·	-0.07	i	53%*	i
Cc1cc(C)c(NC(=O)c2ccc(CN3CCc4ccccc4C3)cc2)c(C)c1	-11*	·	-0.36	i	18%*	i
OC(CNCc1cccc(Cl)c1)c1ccccc1 (stereo unspecified)	i	2	-0.42	i	·	·
